Screens from PubChem.
In the library only some 2.4% were active in any assay of this set; here they are far more common.
AmpC det inh: Promiscuous and Specific Inhibitors of AmpC Beta-Lactamase (assay with detergent). purified AmpC, nitrocefin hydrolysis with detergent. Potency, µM (doses to about 28.7 µM), without a hit: top-dose activity change, negative = inhibition. actives 0.09% (n = 71,000). AID 584, 2007; active = well fitted curve in the direction sought with a large enough effect; inconclusive = small, poorly fitted or top-dose-only effect; also: % is scaled to controls: 0 for no effect and ±100 for the full control effect
Target sequence (P00811 whole entry, looked up): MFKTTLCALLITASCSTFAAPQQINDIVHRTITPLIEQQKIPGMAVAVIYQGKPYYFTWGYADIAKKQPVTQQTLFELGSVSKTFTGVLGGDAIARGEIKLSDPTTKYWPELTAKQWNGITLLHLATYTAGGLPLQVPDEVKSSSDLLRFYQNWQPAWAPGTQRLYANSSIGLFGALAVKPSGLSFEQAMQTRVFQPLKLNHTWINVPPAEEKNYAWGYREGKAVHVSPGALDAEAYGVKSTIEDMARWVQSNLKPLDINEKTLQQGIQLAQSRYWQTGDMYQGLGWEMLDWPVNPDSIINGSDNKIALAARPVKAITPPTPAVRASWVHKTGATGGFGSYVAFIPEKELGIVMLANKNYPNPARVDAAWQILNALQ
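E. coli AmpC (5.3 nM) in 20 mM phosphate pH 7.0 with 0.01% Triton X-100, preincubated 15 min RT with compound; nitrocefin (2 uL of 800 uM stock) hydrolysis followed by 480 nm absorbance every 20 s over 4 min.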
Anthrax LT inh: qHTS Assay for Anthrax Lethal Toxin Internalization; Cells, anthrax lethal toxin internalization, FRET ratio (460/530); actives 0.67% (n = 70,000); Potency, µM (highest dose often 40 µM), for inactives: at the highest dose activity change, negative = inhibition, actives largely listed as inhibitors; also: % is scaled to controls: 0 for no effect and ±100 for the full control effect; nearly all actives have a fitted effect of over 50% in size
SmPrx2 inh: Schistosoma Mansoni Peroxiredoxins (Prx2); S. mansoni Prx2 activity coupled to TGR/GSH (TGR is thioredoxin glutathione reductase), NADPH fluorescence loss, qHTS; Potency, µM; actives 0.07% (n = 65,000); AID 448, 2006
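Prx2 activity was followed as the loss of NADPH fluorescence (ex 365/em 450 nm), read every 30 sec for 8 min after H2O2 start. The enzyme mix (50 nM Prx2, 25 nM TGR, GSH, NADPH; pH 7.4 phosphate buffer) was incubated with compound for 15 min at room temperature first.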
AmpC nodet inh: Promiscuous and Specific Inhibitors of AmpC Beta-Lactamase (assay without detergent); AmpC nitrocefin hydrolysis, absorbance 480 nm, no detergent; P00811; actives 1.8% (n = 71,000); Potency, µM (series often up to 28.7 µM), for inactives: top-dose activity change, negative = inhibition; also: % of control where 0% means no effect
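AmpC, 20 mM phosphate pH 7.0; 15 min cpd preinc, RT; start with nitrocefin (800 uM stock); A480 kinetic read, 20 s intervals, 4 min. No-enzyme wells = negative control.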
Active calls of the source: *; ? = inconclusive; . = no result given; [ ] = another dose, or the depositor's remark. Unless noted, calls follow the shape of the full dose curve. Potency is read from the fitted curve at half-maximal effect.

SMILES | AmpC det inh | Anthrax LT inh | SmPrx2 inh | AmpC nodet inh
COCCNc1ncnc2ccc(-c3ccc(N(C)C)cc3)cc12 | 7.8% | -3.3% | >57 | 78.5%
O=c1c(O)c(-c2ccc(O)cc2)oc2cc(O)ccc12 | 2.1% | ? | >57 | ?
COc1ccc(S(=O)(=O)Cc2ccc(C(=O)NCc3cccs3)o2)cc1 | 8.3% | -10.7% | >57 | 3.98µM*[single pt active]
COc1ccccc1S(=O)(=O)Cc1ccc(C(=O)N2CCN(c3ccccc3)CC2)o1 | 1.1% | 3.8% | >57 | 97.3%
O=C(c1csnn1)N1CCC2(CC1)CN(c1ccccn1)C2 | 21.6% | 12.2% | >11.4 | 120.7%
CCN(CC)CCNC(=O)c1cc2c(=O)n(C)c3ccccc3c2n1C | 9.2% | ? | >57 | ?
O=C(Cc1cccs1)Nc1ccc(S(=O)(=O)N2CCCCC2)cc1 | -1.8% | -3.4% | >57 | 12.6µM*[single pt active]
CCCCNC(=O)c1ccc(CS(=O)(=O)c2ccc(OC)cc2)o1 | 10.9% | -5.9% | >57 | 3.98µM*[single pt active]
O=C(NCc1ccccc1Cl)C1CCN(C(=O)c2sccc2-n2cccc2)CC1 | 3.7% | 12.6µM* | >57 | 25.2%
CCNc1ncc2nc(-c3cccs3)c(=O)n(Cc3cccc(OC)c3)c2n1 | -0.1% | ? | >57 | -0.5%
COc1ccc(Cc2nnc(NC(=O)Cc3cccs3)s2)cc1OC | -2.1% | -3.4% | >57 | 12.6µM*
CCN(CC)S(=O)(=O)c1ccc(NC(=O)Cn2c(=O)sc3ccccc32)cc1 | 0.8% | -20.9% | >57 | ?
COc1ccc(CN2C(=O)c3ccccc3C2C(=O)NCc2cccnc2)c(OC)c1 (stereo unspecified) | -5.4% | 3.1% | >57 | 21.4%
Cc1ccc(-c2nnn(CC(=O)Nc3ccc(S(=O)(=O)N4CCC(C)CC4)cc3)n2)cc1 | 6.3% | -24.8% | >57 | 12.6µM*
Cc1noc(NS(=O)(=O)c2ccc(NC(=O)CCn3c(=O)oc4ccccc43)cc2)c1C | 8.6% | -9.1% | ? | -1.6%
COc1cc(C)c(S(=O)(=O)NCc2ccc3c(c2)OCO3)cc1C | 11.1% | ? | >57 | 3.16µM*[single pt active]
C=CCn1c(=O)n(CCOC)c(=O)c2sc3ccccc3c21 | 11.8% | -10.4% | >57 | 3.98µM*[single pt active]
CCOc1ccc2[nH]c(C)cc(=O)c2c1 | 13.9% | -11.3% | >57 | 3.98µM*[single pt active]
CN1CCN(c2ccnc(-c3ccccc3C(F)(F)F)n2)CC1 | 10.3% | 0.1% | >57 | 60.2%
CCOc1ccc(-n2c(Cc3cc(=O)[nH]c(=O)[nH]3)nnc2SC(C)C(=O)OC)cc1 (stereo unspecified) | 10.0% | -7.8% | >57 | 24.5%
O=C(O)CC[C@]1(C(=O)O)CCC(=O)c2ccccc21 | -7.3%[5.75 µM] | -3.2%[8 µM] | >57 | -2.2%[5.75 µM]
c1ccc(C2CC(c3ccccc3)n3ncnc3N2)cc1 (stereo unspecified) | 0.2% | 6.9% | >57 | 15.6%
O=C1CSC2(CCN(CCCN3c4ccccc4Sc4ccc(Cl)cc43)CC2)N1 | -4.8%[5.75 µM] | 7.0%[8 µM] | >57 | 69.2%[5.75 µM]
COc1cc(S(=O)(=O)NCc2ccc3c(c2)OCO3)ccc1Cl | 6.8% | ? | >57 | -13.8%
Cc1nonc1NC(=O)CSc1nc(C2CCCCC2)nc2ccccc12 | -2.2% | ? | >57 | -12.9%
SMILES | AmpC det inh | Anthrax LT inh | SmPrx2 inh | AmpC nodet inh
Cc1nnc(N2C(=O)C(O)=C(C(=O)c3ccco3)C2c2ccc(F)cc2)s1 (stereo unspecified) | 11.7% | -5.0% | >57 | 3.98µM*[single pt active]
CS(=O)(=O)Nc1cccc(-c2nc(N3CCOCC3)c3ccccc3n2)c1 | 8.6% | -2.9% | >57 | 49.2%
Cc1ccc(S(=O)(=O)CC(=O)Nc2ccc(S(=O)(=O)Nc3onc(C)c3C)cc2)cc1 | -3.0% | -0.6% | >57 | -3.4%
CCOC(=O)C1C(=O)Oc2ccc3ccccc3c2C1C1CCOC1=O (stereo unspecified) | 14.0% | -10.5% | >57 | 3.98µM*[single pt active]
O=C(O)C=Cc1ccc(Cn2ccnc2)cc1 | 3.1% | -20.1% | >57 | -3.3%
COc1ccc(C2CC(c3ccco3)n3ncnc3N2)cc1 (stereo unspecified) | 8.4% | -9.9% | >57 | 2.51µM*[single pt active]
CO[C@]1(NC(=O)[C@H](C(=O)O)c2ccc(O)cc2)C(=O)N2C(C(=O)O)=C(CSc3nnnn3C)CO[C@H]21 | -6.6%[12.8 µM] | ? | >57 | -18.9%[12.8 µM]
CCCn1c(C)nc2c(N(CCN(C)C)Cc3ccccc3)nc(C)nc21 | 11.4% | -7.9% | . | 45.6%
CC1=C(C(=O)OC(C)C)C(c2cccc(F)c2)n2ncnc2N1 (stereo unspecified) | 13.7% | ? | >57 | 3.98µM*[single pt active]
Nc1c(S(=O)(=O)c2cccs2)c2nc3ccccc3nc2n1/N=C/c1cccc(O)c1 | -2.4% | 5.01µM* | >57 | -5.4%
CO[C@H]1COC(=O)C/C=C\[C@@H](C)COC(=O)[C@H]2CCCN2C(=O)C/C=C\[C@H]1C | . | -16.6%[8 µM] | . | .
CCC(C)NC(=O)C1c2ccccc2C(=O)N1Cc1ccccc1OC (stereo unspecified) | -3.1% | 9.3% | >57 | 4.0%
N#CC1=C2SCN(c3ccccc3)CN2C(=O)CC1c1ccccc1Cl (stereo unspecified) | 8.9% | ? | >57 | 2.51µM*
COC(=O)c1ccc(-c2nn(C)c(=O)c3ccccc23)cc1 | 11.2% | -14.5% | >57 | 3.98µM*[single pt active]
CCOC(=O)N1CCC(Nc2c(OCC)c(=O)c2=O)CC1 | 11.9% | -7.4% | >57 | 3.98µM*[single pt active]
CC(=O)Nc1cccc(NC(=O)CSc2ncc(-c3ccc(Cl)cc3)n2Cc2ccco2)c1 | -5.1% | 12.6µM* | >57 | 64.4%
COc1ccc(NC(=O)c2cc(-c3cc(C)ccc3O)n[nH]2)cc1Cl | -3.3% | ? | >57 | -12.0%
Cc1ccccc1-c1ccc2ncnc(-n3ccnc3)c2c1 | 10.4% | 5.01µM* | >57 | 44.8%
N#C/C(=C\c1ccc(O)c(O)c1)C(=O)Nc1ccccc1 | -4.8% | 25.1µM* | >57 | ?
Cc1cc(NC(=O)CSc2nc3ccccc3c(=O)n2Cc2ccccc2)no1 | -2.4% | -8.6% | >57 | -19.9%
O=C(NCCC1=CCCCC1)C1CCCN(S(=O)(=O)c2cccnc2)C1 (stereo unspecified) | 12.1% | -13.7% | >57 | 2.51µM*[single pt active]
COc1ccc(OCCC(=O)NC2=NCCS2)cc1 | -5.1% | 13.7% | >57 | -1.5%
CCOc1ccc(Cn2nnc(C(=O)Nc3cc(C)cc(C)c3)c2N)cc1 | 8.8% | ? | >57 | 3.98µM*[single pt active]
O=c1cnc2cnc(Oc3cccc(Cl)c3)nc2n1C1CC1 | -1.1% | -3.7% | >57 | 23.6%
COc1cc(NC(=O)c2ccc(Cl)cc2)c(OC)cc1NC(=O)CN1CCOCC1 | 0.6% | 12.6µM* | >57 | 123.4%
O=C(COC(=O)Cc1ccc(S(=O)(=O)N2CCCCC2)s1)Nc1ccc2c(c1)OCO2 | 11.2% | -8.7% | >57 | 12.6µM*
CC1CC(C)CN(S(=O)(=O)c2ccc(C(=O)Nc3nnc(-c4cccs4)o3)cc2)C1 (stereo unspecified) | 7.6% | 16.8% | >57 | -9.1%
